Laboratory results from the supplement of paper PMC5641865, “A screen for kinase inhibitors identifies antimicrobial imidazopyridine aminofurazans as specific inhibitors of the Listeria monocytogenes PASTA kinase PrkA” (The Journal of Biological Chemistry, 2017).
± gives the standard deviation of the averaged measurements.

The molecules below were run on Listeria monocytogenes 10403S (assay: growth inhibition relative to ceftriaxone-alone control; higher = stronger potentiation of ceftriaxone growth inhibition). Details: 10 µM; ceftriaxone 1 ug/ml; 12 h.
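Further: End-point A600 read in BHI broth at 37 °C with 2% DMSO, inhibition computed as (1 − OD with compound plus ceftriaxone ÷ OD with ceftriaxone only) × 100.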

| SMILES | growth inhibition [%] |
| --- | --- |
| COC(=O)Nc1nc2cc(Oc3ccc(NC(=O)Nc4cccc(C(=O)O)c4)cc3)ccc2[nH]1 | 7.27 ± 7.2 |
| CC(C)NC[C@@H](C(=O)N1CCN(c2ncnc3c2[C@H](C)C[C@H]3O)CC1)c1ccc(Cl)cc1 | 23.5 ± 8.6 |
| Cc1ccc(O)cc1Nc1ccnc2ccc(S(C)(=O)=O)cc12 | -11.4 ± 13 |
| Cc1nc(-c2ccccc2)n2nc(NCCCN3CCOCC3)ncc12 | 0.025 ± 1.1 |
| Fc1ccc(-c2nc3n(c2-c2ccncc2)CCS3)cc1 | -8.85 ± 15 |
| Fc1cccc(COc2ccc(Nc3ncnc4cc(-c5ccc[nH]5)sc34)cc2Cl)c1 | 7.47 ± 4 |
| Cc1cc(CN2CCN(c3c(Br)cnc4nc(-c5ccc(N6CCN(C)CC6)cc5)[nH]c34)CC2)no1 | 40.4 ± 40 |
| CCOc1ccn(-c2ccc(F)cc2)c(=O)c1C(=O)Nc1ccc(Oc2ccnc(N)c2Cl)c(F)c1 | 23.6 ± 24 |
| CC1=C(C(=O)Nc2ccc3[nH]ncc3c2)C(c2ccc3ccccc3c2)CC(=O)N1 (stereo not drawn) | 11.5 ± 2.3 |
| CN(C)C(=O)O[C@H]1CN[C@H](C#Cc2cc3ncnc(Nc4ccc(OCc5cccc(F)c5)c(Cl)c4)c3s2)C1 | -7.88 ± 10 |
| Cc1cc(Nc2cc(N3CCN(C)CC3)nc(Sc3ccc(NC(=O)C4CC4)cc3)n2)n[nH]1 [VX-680 (MK-0457, Tozasertib)] | 52.7 ± 17 |
| FC(F)(F)c1cccc(Nc2nccc(-c3cnn4nc(-c5ccccc5)ccc34)n2)c1 | -7.85 ± 2.6 |
| CN1CCC(C(=O)Nc2n[nH]c3nnc(-c4ccccc4)cc23)CC1 | 17.5 ± 11 |
| CS(=O)(=O)CCNCc1coc(-c2ccc3ncnc(Nc4ccc(OCc5ccccc5)cc4)c3c2)c1 | 4.98 ± 4.3 |
| CO[C@H]1C[C@@H]2CC[C@@H](C)[C@@](O)(O2)C(=O)C(=O)N2CCCC[C@H]2C(=O)O[C@H]([C@H](C)C[C@@H]2CC[C@@H](OP(C)(C)=O)[C@H](OC)C2)CC(=O)[C@H](C)/C=C(\C)[C@@H](O)[C@@H](OC)C(=O)[C@H](C)C[C@H](C)/C=C/C=C/C=C/1C [Deforolimus (Ridaforolimus)] | 39.2 ± 14 |
| O=C(Nc1n[nH]c2cc(-c3cc(F)ccc3F)ccc12)C1CC1 | -0.453 ± 13 |
| O=S(=O)(CCNCc1ccc(-c2ccc3ncnc(Nc4ccc(OCc5cccc(F)c5)c(Cl)c4)c3c2)o1)c1ccccc1 | -0.141 ± 13 |
| CC(C)(C)c1cc(NC(=O)Nc2ccc(-c3cn4c(n3)sc3cc(OCCN5CCOCC5)ccc34)cc2)no1 [Quizartinib (AC220)] | 35.5 ± 10 |
| CS(=O)(=O)N1CCN(Cc2cc3nc(-c4cccc5[nH]ncc45)nc(N4CCOCC4)c3s2)CC1 | 25.2 ± 21 |
| Cc1cccc2c1NC(=O)/C2=N\Nc1ccc(S(N)(=O)=O)cc1 | -10.2 ± 7.5 |
| C/C(Nc1ccc(S(N)(=O)=O)cc1)=C1/C(=O)Nc2ccccc21 | -3.55 ± 0.8 |
| O=C(Nc1cccc(Cl)c1)Nc1ncc(CCNc2ncnc3ccsc23)s1 | 94.4 ± 2 |
| Cc1ccc(C(=O)Nc2cccc(C(F)(F)F)c2)cc1Nc1nc(-c2cccnc2)nc2c1cnn2C | -1.9 ± 16 |
